From ChEMBL document CHEMBL3988442, “University of Dundee, Small-Polar-MMV Screening Library” (2021) come the findings set out here.

The first experiment has as its target T1, Arginase-2, mitochondrial (Homo sapiens) (UniProt P78540).
T1 sequence (whole entry): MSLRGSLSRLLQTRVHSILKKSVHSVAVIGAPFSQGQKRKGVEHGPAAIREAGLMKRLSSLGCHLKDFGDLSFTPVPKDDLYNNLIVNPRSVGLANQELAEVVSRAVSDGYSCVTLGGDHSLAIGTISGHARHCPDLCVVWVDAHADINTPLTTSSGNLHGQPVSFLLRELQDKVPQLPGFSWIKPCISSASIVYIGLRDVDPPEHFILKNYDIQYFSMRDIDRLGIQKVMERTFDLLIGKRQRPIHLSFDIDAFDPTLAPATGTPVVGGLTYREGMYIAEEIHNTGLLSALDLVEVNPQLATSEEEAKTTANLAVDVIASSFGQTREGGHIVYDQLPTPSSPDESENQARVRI
The experiment in a line: in vitro enzyme assay to detect the production of urea directly proportional to the activity of Arginase II. The class given is functional. On the set-up: scale not given: in the data most compounds retested in dose-response had high values. To be noted: 33.3 µM.
As to `COc1cc(CNc2cnn(C)c2)cc2c1OCCO2`, the Percent Effect is -1.15%.

For `CCOCC1CN(S(C)(=O)=O)Cc2ncn(CC3CC3)c21` (centres undefined), the Percent Effect is -1.24%.

With `COc1ccc(C(=O)Nc2cnn(CC(=O)NC3CCCC3)c2)c(O)c1`, the Percent Effect was found to be 0.798%.

For the molecule `COCC(=O)N1CCCC1c1ccnc(Nc2cnccn2)n1` (centres undefined), the Percent Effect was found to be 0.232%.

Take `Cn1cnc2c1CCN(CCCOc1ccc(C#N)cc1)C2`: the Percent Effect is -1.14%.

As to `COCCN1CCC(NCc2cccc(F)c2)C1` (centres undefined), the Percent Effect is -4.27%.

Turning to `Cc1nc(CCN(C)C(=O)C2COc3ccccc3C2)no1` (centres undefined), the Percent Effect was found to be 5.52%.

For `COCC1CC2(CCN(C(=O)c3cccc(C)c3)CC2)CO1` (centres undefined), the Percent Effect was -1.94%.

Take `CC(C)CC(=O)N1CCCn2cnc(CN3CCCC3=O)c2C1`: the Percent Effect turned out to be 1.74%.

Turning to `Cc1nc(C)n(CC2CCCN(Cc3nc(C4CC4)no3)C2)n1` (centres undefined), the Percent Effect is -4.41%.

With `COc1cccc([C@@H]2CN(C(=O)c3ccc(C)cc3O)C[C@H]2C(=O)O)c1`, the Percent Effect was 40.9%.

`Nc1nc(CN2CCCC(Cn3cncn3)C2)nc2ccccc12` (centres undefined): the Percent Effect was -2.03%.

For the molecule `O=C1C(NS(=O)(=O)c2cc(F)cc(F)c2)CCN1Cc1ccccc1` (centres undefined), the Percent Effect came out at 1.52%.

`CCCc1nc(N2Cc3cnn(Cc4ccc(F)cc4)c3C2)no1`: the Percent Effect amounted to 2.6%.

Take `COc1cc(N2C[C@H]3OCC[C@H]3[C@H](C(=O)NC3CC3)C2)ncn1`: the Percent Effect is 0.399%.

On to `CCN(Cc1cccc(Cl)c1)Cc1nc2c(cnn2C)c(=O)[nH]1`, for which the Percent Effect was -1.47%.

Take `CC(C)c1ccc(OCn2ccc(C(=O)N3CCCC3)n2)cc1`: the Percent Effect is -81.4%.

As to `CCc1cc(NC2CCN(S(C)(=O)=O)CC2)n2nc(C)c(C)c2n1`, the Percent Effect was -2.21%.

In the case of `COc1c(CNCC(c2cccc(F)c2)N(C)C)c(C(C)C)nn1C` (centres undefined), the Percent Effect is -3.16%.

In the case of `Cc1ccccc1C(=O)NCc1ccc(N2CCNC(=O)C2)c(F)c1`, the Percent Effect was -2.86%.

Another experiment deals with T2, Proteasome subunit beta (Trypanosoma cruzi) (UniProt O96673).
T2 sequence (whole entry): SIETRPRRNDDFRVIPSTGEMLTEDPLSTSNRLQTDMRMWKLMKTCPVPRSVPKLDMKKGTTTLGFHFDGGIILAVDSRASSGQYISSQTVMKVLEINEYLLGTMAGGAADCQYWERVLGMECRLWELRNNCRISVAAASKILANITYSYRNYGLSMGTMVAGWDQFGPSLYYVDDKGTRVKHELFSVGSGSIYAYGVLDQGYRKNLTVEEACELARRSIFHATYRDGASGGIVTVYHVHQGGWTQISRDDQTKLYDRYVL
Nature of the experiment: Trypanosoma cruzi proteasome chymotrypsin-like activity (TcProtChymo) assay. Further details: scale not given: in the data most compounds retested in dose-response had high values. The class given is functional. The conditions noted are these: 9.37 µM.
On to `CCN(CC)C(=O)c1ccn(COc2cc(C)cc(C)c2)n1`, for which the Percent Effect came to 14.1%.

Take `Cc1cc(C(=O)N2C[C@@H]3COC[C@]3(c3nnc(C4CC4)o3)C2)on1`: the Percent Effect is 7.52%.

As to `COC(=O)c1ccc(N2CCN(CCN3CCOCC3)C(C)C2)cc1` (centres undefined), the Percent Effect is 2.96%.

With `Cc1ccc(N2CCCC(NCc3cscn3)C2)nn1` (centres undefined), the Percent Effect came out at 11.3%.

`Cc1noc2ncc(C(=O)N(CC3CCOC3)C3CC3)cc12` (centres undefined): the Percent Effect was 7.69%.

Regarding `Cc1cnn(CC2CCCN2c2nn3cc(C)nc3s2)c1` (centres undefined), the Percent Effect worked out at 7.03%.

With `CCC(NC(=O)C1CCN(S(C)(=O)=O)CC1)c1ccc(OC)c(C)c1` (centres undefined), the Percent Effect is 15.3%.

On to `CNC(=O)[C@@]12CCC3(CCN(S(C)(=O)=O)CC3)[C@@H]1CN(S(C)(=O)=O)C2`, for which the Percent Effect worked out at 6.78%.

For `Cc1ccc(C(=O)N2CCN(CCCSCC#N)CC2)o1`, the Percent Effect worked out at 6.42%.

For the molecule `CC(=O)N(Cc1ncc(C)o1)C1CCN(CCNC2CCCCC2)C1` (centres undefined), the Percent Effect amounted to 13%.

In the case of `Cc1cnc(CN(C)CC2CCCN2c2cccnn2)cn1` (centres undefined), the Percent Effect is 17.1%.

Regarding `Cc1cnn(CC2CCCN2C(=O)c2cnc3n[nH]c(C)c3c2)c1` (centres undefined), the Percent Effect was determined as 7.55%.

As to `CC(=O)c1cccc(S(=O)(=O)N2CSCC2C(=O)NCC(F)(F)F)c1` (centres undefined), the Percent Effect came to 10.5%.

Turning to `CCCN(Cc1ccccc1)Cn1nc(C)c2c(C)onc2c1=O`, the Percent Effect was 1.98%.

Take `CN1CCCC(Cc2ccnc3ccncc23)CC1` (centres undefined): the Percent Effect is -0.312%.

`N#Cc1ccccc1CN1C[C@@H]2CC[C@H](C1)N(Cc1cscn1)C2=O`: the Percent Effect was found to be 9.14%.

Turning to `CSc1ncc(C(=O)N2C[C@H]3CC[C@@H]2CN(Cc2ccccc2)C3)cn1`, the Percent Effect was 11%.

As to `N#CCSCCCN1CCCN(C(=O)c2ccccc2)CC1`, the Percent Effect is 1.63%.

On to `Cc1nn(C)c(N2CCOCC2)c1CNC(C)c1ccco1` (centres undefined), for which the Percent Effect amounted to 13.9%.

In the case of `COc1cc(CNc2cnn(C)c2)cc2c1OCCO2`, the Percent Effect worked out at 4.68%.

As for `CCOCC1CN(S(C)(=O)=O)Cc2ncn(CC3CC3)c21` (centres undefined), the Percent Effect worked out at 5.58%.

For the molecule `COc1ccc(C(=O)Nc2cnn(CC(=O)NC3CCCC3)c2)c(O)c1`, the Percent Effect was found to be 9.16%.

As to `COCC(=O)N1CCCC1c1ccnc(Nc2cnccn2)n1` (centres undefined), the Percent Effect amounted to 10.3%.

For the molecule `Cn1cnc2c1CCN(CCCOc1ccc(C#N)cc1)C2`, the Percent Effect is 5.98%.

In the case of `COCCN1CCC(NCc2cccc(F)c2)C1` (centres undefined), the Percent Effect stood at 8.78%.

On to `Cc1nc(CCN(C)C(=O)C2COc3ccccc3C2)no1` (centres undefined), for which the Percent Effect was found to be 16.1%.

As to `COCC1CC2(CCN(C(=O)c3cccc(C)c3)CC2)CO1` (centres undefined), the Percent Effect is 1.74%.

As for `CC(C)CC(=O)N1CCCn2cnc(CN3CCCC3=O)c2C1`, the Percent Effect is -0.429%.

Turning to `Cc1nc(C)n(CC2CCCN(Cc3nc(C4CC4)no3)C2)n1` (centres undefined), the Percent Effect worked out at 12.8%.

Take `COc1cccc([C@@H]2CN(C(=O)c3ccc(C)cc3O)C[C@H]2C(=O)O)c1`: the Percent Effect was found to be 15.9%.

Take `Nc1nc(CN2CCCC(Cn3cncn3)C2)nc2ccccc12` (centres undefined): the Percent Effect is -5.92%.

With `O=C1C(NS(=O)(=O)c2cc(F)cc(F)c2)CCN1Cc1ccccc1` (centres undefined), the Percent Effect amounted to 13.7%.

On to `CCCc1nc(N2Cc3cnn(Cc4ccc(F)cc4)c3C2)no1`, for which the Percent Effect was found to be 14.1%.

For the molecule `COc1cc(N2C[C@H]3OCC[C@H]3[C@H](C(=O)NC3CC3)C2)ncn1`, the Percent Effect was found to be 6.93%.

As to `CCN(Cc1cccc(Cl)c1)Cc1nc2c(cnn2C)c(=O)[nH]1`, the Percent Effect came to 15.4%.

As to `CC(C)c1ccc(OCn2ccc(C(=O)N3CCCC3)n2)cc1`, the Percent Effect amounted to 12.5%.

On to `CCc1cc(NC2CCN(S(C)(=O)=O)CC2)n2nc(C)c(C)c2n1`, for which the Percent Effect turned out to be 22.6%.

Take `COc1c(CNCC(c2cccc(F)c2)N(C)C)c(C(C)C)nn1C` (centres undefined): the Percent Effect was found to be 4.61%.

In the case of `Cc1ccccc1C(=O)NCc1ccc(N2CCNC(=O)C2)c(F)c1`, the Percent Effect is 8.97%.
